Neddyl block: inhibitors of cullin neddylation, primary screen, biochemical, TR-FRET, uHTS, NAE and Ubc12 | NEDD8-conjugating enzyme Ubc12 (Homo sapiens) + NEDD8-activating enzyme E1 regulatory … | inhibition, % at 25 µM | hit rate 0.58% among 360,000; in the data active = inhibition above about 36%
Rin1 Abl inh: inhibitors of Rin1-Abl protein binding, primary screen, biochemical, TR-FRET; Tyrosine-protein kinase ABL1 (Homo sapiens) + Ras and Rab interactor 1 (Homo sapiens), …; inhibition, % at 7.35 µM; hit rate 0.4% among 360,000; in the data active = inhibition above about 5%, passing the limit was not always enough
SUMO1-SIM PPI: modulators of SUMO1 protein-protein interactions, primary screen, biochemical, uHTS; SUMO1 binding to a labelled peptide, TR-FRET, 1 h; inhibition, % at 20 µM; hit rate 0.33% among 360,000; in the data active = inhibition above about 37%
ATG4B inhibitor: ATG4B protease inhibitors, primary screen, biochemical, fluorescence, uHTS. ATG4B cleavage of LC3-PLA2, NBD-HPC fluorescence, 1 h. inhibition, % at 8.33 µM. AID 504462, 2011. hit rate 0.51% among 340,000; in the data active = inhibition above about 40%
* marks the source's active call; other numbers are inactive results; / = no result given. Shown are actives, neighbours in structure and some others; about 1.7% of the full set was active somewhere.

SMILES | Neddyl block | Rin1 Abl inh | SUMO1-SIM PPI | ATG4B inhibitor
COCc1cc(C)nc2sc(C(=O)OC)c(N)c12 | 42.9* | 0.1 | -7.1 | -11.7
CC(=O)N1CCN(c2ccc(NC(=O)c3ccccc3Cl)cc2)CC1 | 6.4 | 0.4 | 0.9 | 2.7
COc1ccccc1N1CCN(C(c2cc3cc(C)ccc3[nH]c2=O)c2nnnn2C2CCCC2)CC1 (centres undefined) | 3.5 | -3.8 | 44.6* | -12.2
COc1cc(-c2cnc3c(NC=O)cc(-c4ccccc4Cl)cn23)cc(OC)c1OC | 27.8 | -3.9 | 6.8 | /
COc1ccc(OC)c(/C=N\NC(=O)CSc2nnc(CCCc3ccc(OC)c(C)c3)o2)c1 | 37.0* | 0.1 | -2.3 | -9.8
COc1ccc(NC(=O)COC(=O)c2ccc(S(=O)(=O)N(C)c3ccccc3OC)cc2)cc1 | -11.2 | 3.5 | 0.6 | -0.8
CCOC(=O)c1c(C)nc2sc3c(c2c1-c1ccc(OC)cc1)NC(c1ccccc1)NC3=O (centres undefined) | -194.6 | -1.0 | 46.6* | -0.2
CO[C@H]1CN(C)C(=O)c2ccc(NC(=O)C3CCC3)cc2OC[C@H](C)N(Cc2ccccn2)C[C@@H]1C | 2.9 | / | 0.1 | /
COc1cc(/C=C2\SC(=S)N(c3cccnc3)C2=O)ccc1O | -23.5 | -4.8 | 108.9* | -2.1
COc1cc(OC)cc(C2=Cc3ccccc3C(CC(C)=O)N2c2ccc(C#CC3(N)CCCCC3)cc2)c1 (centres undefined) | / | / | -80.4 | /
CCCNC(=O)c1cc2nc(-c3ccccc3)cc(C(F)(F)F)n2n1 | 44.8* | -4.0 | -15.1 | 6.5
O=C(/C=C/c1cc[n+](CC(=O)c2ccc3cccc4c3c2CC4)cc1)c1ccc2cccc3c2c1CC3 | 2.1 | -2.6 | 131.6* | 32.0
COc1ccccc1-c1cnc(C(O)c2c(C)cc(C)cc2C)[nH]1 (centres undefined) | 1.7 | 5.7 | 3.1 | /
O=C(NCc1ccccc1)C1C(c2ccccc2)=Nc2ccccc2N1C(=O)c1ccncc1 (centres undefined) | -5.0 | / | -7.0 | /
O=C(c1ccco1)n1nc(NCc2ccccc2)nc1NCc1ccccc1 | 33.7 | 0.4 | -4.3 | 26.8
CCOC(=O)c1c(NC(=O)COC(=O)c2ccc(NC(=O)CC#N)cc2)sc(C(=O)NC)c1C | -220.2 | 2.7 | 57.2* | 1.3
C/C(=N\NC(=O)CO/N=C(\C)c1cccs1)c1ccc(N)cc1 | -9.4 | 0.1 | -1.6 | -5.4
CC(C)n1cc(/C=N/Nc2ccc(Cl)c(C(=O)O)c2)c2ccccc21 | 12.1 | -2.1 | 113.6* | /
CCCCC1OC23CCCCC2C(C#N)(C#N)C1(C#N)C(=N)O3 (centres undefined) | 50.2* | -2.1 | -5.9 | -9.0
Cc1cc(NC(=O)c2ccccc2)nc2c1c(=O)oc1ccccc12 | -340.4 | 2.8 | 52.1* | 8.2
CCOC(=O)N1CCN(c2ccccc2OC)CC1 | 3.1 | -0.5 | 3.0 | -6.7
COCc1cc(C)nc2sc(C(=O)Nc3ccccc3C)c(N)c12 | 42.8* | -3.3 | -10.5 | -0.3
C[C@H](NS(=O)(=O)c1ccc(Cl)cc1)C(=O)OCC(=O)Nc1cc(S(=O)(=O)N2CCOCC2)ccc1Cl | -20.3 | 0.5 | -0.6 | -11.5
O=C(N/N=C1\CC(c2ccccc2)Oc2ccccc21)c1cccnc1 (centres undefined) | / | -3.6 | -1.2 | -5.7
O=C(NC1CCSc2ccccc21)c1cccc(Br)c1 (centres undefined) | -26.8 | 0.5 | 3.1 | 6.6
SMILES | Neddyl block | Rin1 Abl inh | SUMO1-SIM PPI | ATG4B inhibitor
CCOc1cc(S(=O)(=O)NCc2ccco2)c(OCC)cc1-n1cnnn1 | 43.0* | -0.4 | 2.6 | 1.9
O=C(Oc1c(-c2ccccc2)c(=O)n2c3c(cccc13)CC2)c1ccco1 | 17.9 | -0.2 | 3.9 | 4.1
C[c-]1[c-](C)[c-](C)[c-](C)[c-]1C.[Fe].c1cc2nccc(N3CCCC3)[c-]2c1 (centres undefined) | -8.2 | 2.9 | 119.8* | 11.0
CCCCNC(=O)c1cc2nc(-c3ccccc3)cc(C(F)(F)F)n2n1 | / | 0.2 | -3.8 | -3.2
NC(=O)c1ccsc1NC(=O)COC(=O)c1cc(=O)[nH]c2ccccc12 | 4.8 | -3.0 | 48.5* | 7.2
COc1ccc(-c2c(C(C)=O)c(C)nc3sc4c(c23)NC(c2ccccc2)NC4=O)cc1 (centres undefined) | -331.9 | -3.9 | 39.9* | 0.2
O=C(/C=C/c1ccc([N+](=O)[O-])cc1)Oc1ccc(/C=N/NC(=O)c2ccncc2)cc1 | -0.3 | -1.4 | 47.3* | -0.4
CCCNC(=O)COC(=O)c1cc(-c2ccc(OC)cc2)nc2ccccc12 | / | -0.4 | -5.7 | -7.3
CCOC(=O)C1Nc2ccc(C(=O)O)cc2C2C=CCC12 (centres undefined) | 9.9 | 4.6 | 48.1* | 7.5
Cc1cc(C)c(S(C)(=O)=O)c(=O)[nH]1 | 7.7 | 2.0 | -1.4 | 0.0
CC1Cc2ccccc2N1c1ncnc2nc[nH]c12 (centres undefined) | 66.2* | 0.7 | 4.6 | -3.5
Cc1ccc(NC2=C(C(=O)c3ccccc3)N(C)S(=O)(=O)c3ccccc32)cc1 | -2.9 | -2.0 | -9.3 | 23.7
[O-][n+]1cccc2c(Br)cc(Br)c(O)c21 | 33.0 | 5.3 | 7.6 | -9.1
Cn1c(N)c(C(=O)COC(=O)C2Cc3ccccc3CN2S(C)(=O)=O)c(=O)n(C)c1=O (centres undefined) | 10.6 | 0.8 | 13.0 | /
CCNC(=O)COC(=O)c1cc(-c2ccc(OC)cc2)nc2ccccc12 | 56.7* | 2.9 | -25.9 | -8.9
Cc1ncc(C(=O)O)c(C(=O)O)c1N | 40.5* | -1.7 | -2.8 | -1.4
CC(=O)Oc1ccc(C(c2ccc(OC(C)=O)cc2)c2ccccn2)cc1 | 2.1 | -1.5 | 1.5 | 1.8
O=C(NCCc1ccc(Cl)cc1)C1CCC(=O)N(C2CCCCCC2)C1 (centres undefined) | -1.5 | 1.8 | 5.7 | -0.7
Cc1ccc(C)c(S(=O)(=O)Nc2ccc3oc(C)c(C(=O)O)c3c2)c1 | 12.3 | 1.3 | 50.7* | 5.2
O=C(O)c1cc(-c2ccc(/C=C3\NC(=O)N(c4ccc(Cl)cc4)C3=O)o2)ccc1Cl | 64.7* | 0.5 | 28.6 | 22.4
C=CCOc1c(CNc2cccc(C(=O)O)c2)cccc1OC | / | -1.0 | 2.9 | 6.1
Cc1ccc(S(=O)(=O)Nc2ccc3c(c2)C(=O)N([C@@H](C)CO)C[C@@H](C)[C@@H](CN(C)S(=O)(=O)c2ccccc2)OCCCC[C@H](C)O3)cc1 | -11.7 | -3.5 | 43.5* | /
OCCN(Cc1ccccn1)Cc1ccccn1 | 0.3 | -2.8 | -3.6 | /
